Measurements published in PubChem BioAssay (NCI).
The panel holds about 83,000 compounds, 20% with a hit somewhere; the sample as a whole holds those more often.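 Values shown are percent growth following 48 h exposure of cells in 96-well plates to a single concentration of compound; below 10 was considered active.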 A number with no mark means an inactive call. Calls of active or inactive are those of the source.

What was measured:
Assay in all cases: NCI-60 one-dose screen, 48 h (100 = growth as untreated, 0 = no growth, -100 = all killed)
Settings in all cases: 10 µM unless noted
NCI-H23 lung = tested on: NCI-H23 lung
NCI-H226 lung = tested on: NCI-H226 lung
NCI-H322M lung = tested on: NCI-H322M lung
HOP-62 NSCLC = tested on: HOP-62 NSCLC
NCI-H460 lung = tested on: NCI-H460 lung
HOP-92 NSCLC = tested on: HOP-92 NSCLC
NCI-H522 lung = tested on: NCI-H522 lung
A549/ATCC NSCLC = tested on: A549/ATCC NSCLC
786-0 renal = tested on: 786-0 renal
DU-145 prostate = tested on: DU-145 prostate
K-562 leukemia = tested on: K-562 leukemia
MALME-3M melanoma = tested on: MALME-3M melanoma
MDA-MB-231 breast = tested on: MDA-MB-231 breast
RXF 393 renal = tested on: RXF 393 renal
SF-268 CNS = tested on: SF-268 CNS
SF-295 CNS = tested on: SF-295 CNS
SF-539 CNS = tested on: SF-539 CNS
UACC-257 melanoma = tested on: UACC-257 melanoma
M14 melanoma = tested on: M14 melanoma

Structure (SMILES)	growth (NCI-H23 lung)	growth (NCI-H226 lung)	growth (NCI-H322M lung)	growth (HOP-62 NSCLC)	growth (NCI-H460 lung)	growth (HOP-92 NSCLC)	growth (NCI-H522 lung)	growth (A549/ATCC NSCLC)	growth (786-0 renal)	growth (DU-145 prostate)	growth (K-562 leukemia)	growth (MALME-3M melanoma)	growth (MDA-MB-231 breast)	growth (RXF 393 renal)	growth (SF-268 CNS)	growth (SF-295 CNS)	growth (SF-539 CNS)	growth (UACC-257 melanoma)	growth (M14 melanoma)
Clc1ccc2c(NCCCN3CCN(c4nc(-n5ccnc5)nc5ccccc45)CC3)ccnc2c1	104%	113%	87.1%	84.7%	89.3%	58.7%	75.7%	96.9%	78.8%	93.3%	-48.8% (active)	-83.2% (active)	8.95% (active)	37.1%	80%	61.2%	-83.7% (active)	87.1%	-24% (active)
CNC(=O)c1cc(Oc2ccc3nc(Nc4cc(Cl)cc(Cl)c4)ccc3c2)ccn1	70.6%	81.9%	82.9%	72.1%	66.9%	67.6%	29.6%	49.3%	82.6%	78%	19.1%	64.7%	34.6%	92.4%	59.8%	47.1%	75.3%	53.2%	38.5%
O=C(Oc1ccc([N+](=O)[O-])cc1)c1ccc(CBr)cc1	98.5%	106%	100%	139%	100%	88.5%	-21.2% (active)	97.9%	108%	107%	86.7%	97.9%	84.8%	114%	100%	103%	97%	92.6%	105%
C=C1C(=O)O[C@H]2[C@H]1CC/C(C(=O)NCCCCCCCCNC(=O)/C1=C/CC[C@@]3(C)O[C@H]3[C@H]3OC(=O)C(=C)[C@@H]3CC1)=C\CC[C@@]1(C)O[C@@H]21	92.3%	88.7%	94.9%	109%	110%	4.35% (active)	-64.5% (active)	82.9%	85.1%	84.1%	18.3%	16.4%	74.3%	43.1%	91.8%	110%	70.1%	61.8%	82.8%
CN=C1C=CC(=C(c2ccc(N(C)C)cc2)c2ccc(N(C)C)cc2)C=C1	-8.66% (active)	6.94% (active)	-25.8% (active)	-23.4% (active)	-49.4% (active)	-39.1% (active)	-36.8% (active)	-23.6% (active)	-63.1% (active)	-6.79% (active)	2.18% (active)	-56.6% (active)	-46.9% (active)	-50.8% (active)	-56.5% (active)	-30.4% (active)	-38.3% (active)	-43% (active)	-65.4% (active)
COc1ccc(O)c(-c2cc(-c3ccccc3)c(C#N)c(=O)[nH]2)c1	84.1%	88.5%	96.4%	85.5%	92.5%	61.5%	65.6%	84.1%	85.4%	102%	68.9%	112%	89.9%	104%	103%	95.2%	98.1%	85%	94.9%
COc1ccc(-c2cc(-c3cc(OC)ccc3O)[nH]c(=O)c2C#N)cc1	59.1%	73.8%	94.5%	53.2%	41.6%	31.6%	15.4%	79.9%	57.3%	79.8%	23.7%	60.7%	45%	81.2%	61.3%	54%	39.4%	61%	27%
O=C1Nc2ccccc2/C1=N/N=C/c1ccsc1	95.2%	106%	100%	110%	105%	109%	93.8%	107%	108%	111%	89.9%	103%	92.5%	111%	101%	108%	103%	104%	105%
